From PubChem BioAssay (NCI) come the findings set out here.

The structures appear in SMILES notation. Compounds without any hit were thinned out: in the full panel of roughly 79,000, 15% have a hit. Unmarked numbers belong to inactive results. Activity calls are given as the source filed them. No stated cut-off is given here; in the data, active means growth inhibition above about 70%; inactive means the rest.

Assay [1] is described as follows: NCI Yeast Anticancer Drug Screen. Data for the rad50 strain (AID 155).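 Further: 0% = growth of vehicle-only cultures of the same strain.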 The settings on record: S. cerevisiae rad50 strain growth inhibition; at 50.0 µM; active compounds read high. The gist of the method: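 DNA repair mutant yeast, compound exposure, growth read-out; inhibition is taken relative to vehicle.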
Assay [2] can be described thus: NCI Yeast Anticancer Drug Screen. Data for the mec2-1 strain (AID 157). The settings on record: S. cerevisiae mec2-1 strain, at 50.0 µM, active compounds read high. In a few lines: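 Using mec2-1 yeast: add compound, measure growth, express inhibition versus vehicle-treated cultures.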
The nature of assay [3]: NCI Yeast Anticancer Drug Screen. Data for the sgs1 mgt1 strain (AID 161).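 Further: 0% = growth of cultures given vehicle only.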 The conditions noted are these: S. cerevisiae sgs1 mgt1 strain, at 50.0 µM, active compounds read high. The gist of the method: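 This yeast growth screen uses a strain with defined DNA-repair lesions; compound-treated growth is compared with vehicle-treated growth.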
A short description of assay [4]: NCI Yeast Anticancer Drug Screen. Data for the cln2 rad14 strain (AID 165).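 Further: 0% = growth equal to vehicle treated cultures.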 The conditions noted are these: S. cerevisiae cln2 rad14 strain, at 50.0 µM, active compounds read high. In a few lines:
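Yeast strain cln2 rad14, bearing defects in cell cycle control and DNA repair, serves as the test system; values reflect growth inhibition compared with vehicle.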

Assay [5] is described as follows: NCI Yeast Anticancer Drug Screen. Data for the bub3 strain (AID 167). The settings on record: S. cerevisiae bub3 mutant strain, at 50.0 µM, active compounds read high. The gist of the method: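 In this screen, a yeast mutant lacking normal mitotic checkpoint function is challenged with compound. Relative growth versus vehicle gives the inhibition value.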
Assay [6] can be described thus: NCI Yeast Anticancer Drug Screen. Data for the mlh1 rad18 strain (AID 175). The settings on record: S. cerevisiae mlh1 rad18 strain growth inhibition; at 50.0 µM; active compounds read high. The gist of the method:
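Steps: expose repair-defective yeast to compound; measure growth; express inhibition against vehicle-treated controls.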

With `CC1=CC(=O)N2C(OC[C@@H]2c2ccccc2)O1` (stereo not given in full), the growth inhibition in assay [1] was 3.5%; in assay [2], -11.8%; in assay [3], -12.9%; in assay [4], 9.95%; in assay [5] it was -18.9%; in assay [6] it was -21.4%.
For `CCOP(=O)(OCC)c1cc(NC(=O)c2cc(NC(=O)c3cc(NC(=O)Nc4cc(C(=O)Nc5cc(C(=O)Nc6cc(P(=O)(OCC)OCC)c7cccc(P(=O)(OCC)OCC)c7c6)n(C)c5)n(C)c4)cn3C)cn2C)cc2c(P(=O)(OCC)OCC)cccc12`, the growth inhibition is -5.45% in assay [1]; -1.55% in assay [2]; -16.1% in assay [3]; 19.9% in assay [4]; 2.5% in assay [5]; 10.7% in assay [6].
For the compound `O=c1c(C(=Nc2ccccc2)c2ccccc2)c[nH]n1-c1ccccc1`, the growth inhibition in assay [1] was -10.5%; in assay [2] it was 6.9%; in assay [3], -6%; in assay [4], 17.6%; in assay [5] it was -15.6%; in assay [6], -12.1%.
Consider `CCOC(=O)NC(Nc1ccc(Cl)cn1)(C(F)(F)F)C(F)(F)F`, for which the growth inhibition in assay [1] was -25.9%; in assay [2], -12.5%; in assay [3], -52.5%; in assay [4], -25.3%; in assay [5], -21.6%; in assay [6] it was -76.2%.
Take `CCC(C)OC(=O)C1C(=O)CC(c2ccccc2)C1c1ccccc1` (stereo not given): the growth inhibition in assay [1] was -2.2%; in assay [2] it was -8.4%; in assay [3], -4.8%; in assay [4], -1.45%; in assay [5], 3.4%; in assay [6], -6.35%.
As to `O=c1ccn(C2OC(C(O)CO)C(O)C2O)c(=O)[nH]1` (stereo not given), the growth inhibition in assay [1] is -4.95%; in assay [2], -2.55%; in assay [3] it was 5.45%; in assay [4] it was -60.8%; in assay [5], -8.15%; in assay [6], 9.25%.
For `Brc1c(NC2=NCCN2)ccc2nccnc12`, the growth inhibition in assay [1] is 6.2%; in assay [2] it was 5.1%; in assay [3], -24%; in assay [4], -6.45%; in assay [5], -22.1%; in assay [6], -56.9%.
On to `CC[N+](C)(CC)C(Cc1ccccc1)c1ccccc1` (stereo not given), for which the growth inhibition in assay [1] was 1%; in assay [2] it was 8.8%; in assay [3], 24.6%; in assay [4], 23%; in assay [5], -5.8%; in assay [6], 4.3%.
In the case of `C/C(=N/NS(=O)(=O)c1ccc(C)cc1)C(C)C`, the growth inhibition in assay [1] is 3.05%; in assay [2], 1.75%; in assay [3], 10.8%; in assay [4] it was -6.85%; in assay [5] it was 3.4%; in assay [6], 23.8%.
For the compound `O=C1C(N=Nc2ccc([N+](=O)[O-])cc2)Sc2nc3ccccc3n21` (stereo not given), the growth inhibition in assay [1] was 25.8%; in assay [2], -39.9%; in assay [3], 7.6%; in assay [4], -14.5%; in assay [5], -2.2%; in assay [6], 12.2%.
For the compound `OCC(CBr)(CBr)CBr`, the growth inhibition is 2.45% in assay [1]; -2% in assay [2]; 8.25% in assay [3]; 19.3% in assay [4]; 4.45% in assay [5]; -3.85% in assay [6].
For `c1ccc(-c2[nH]nc3nc4c(nc23)CCCC4)cc1`, the growth inhibition in assay [1] is 7.4%; in assay [2], -5.3%; in assay [3], -5.1%; in assay [4], -32.9%; in assay [5] it was -33%; in assay [6], 6.6%.
With `COc1nc(N)c([N+](=O)[O-])c(OC)n1`, the growth inhibition in assay [1] is -11.9%; in assay [2], -14.8%; in assay [3], -2.7%; in assay [4] it was -28.2%; in assay [5] it was -9.85%; in assay [6], -19.4%.
As to `C=C1CC(C)(Cn2c(N)nc3nc[nH]c3c2=O)OC1=O` (stereo not given), the growth inhibition in assay [1] is 11.7%; in assay [2], 5.95%; in assay [3], 11.1%; in assay [4], 12.9%; in assay [5], 14.1%; in assay [6] it was 4.8%.
Regarding `C/C(=C/c1ccccc1)C(F)F`, the growth inhibition is 3.9% in assay [1]; -5.7% in assay [2]; -13% in assay [3]; -7.45% in assay [4]; -11.6% in assay [5]; 8.75% in assay [6].
On to `COc1cc(OC)c(NC(=O)NC(C)(C)C)cc1Cl`, for which the growth inhibition in assay [1] was -3.35%; in assay [2], 9.4%; in assay [3], 17.1%; in assay [4], -2.5%; in assay [5] it was 18.6%; in assay [6], 23.4%.
On to `CCOC(=O)NC(CC)CO` (stereo not given), for which the growth inhibition in assay [1] is -13.1%; in assay [2], -22.9%; in assay [3], -14%; in assay [4], 16.1%; in assay [5], 5.55%; in assay [6] it was -6.9%.
Regarding `Cc1ccc(C(=O)NC(C)C)cc1N=NN(C)C`, the growth inhibition was -34.2% in assay [1]; -42.1% in assay [2]; -46.9% in assay [3]; 9.7% in assay [4]; -31.7% in assay [5]; -32.2% in assay [6].
Turning to `O=C(O)CCC(=O)C(Cc1ccccc1)NC(=O)c1ccccc1` (stereo not given), the growth inhibition is -14.4% in assay [1]; -16.6% in assay [2]; -10.1% in assay [3]; -4.05% in assay [4]; 6.1% in assay [5]; -10.4% in assay [6].
Regarding `CC(=O)/C=C1/NC(C(=O)c2ccccc2)=CNC1c1ccccc1` (stereo not given), the growth inhibition is 4.95% in assay [1]; 3.75% in assay [2]; 20.6% in assay [3]; -14.5% in assay [4]; 9.95% in assay [5]; 18.8% in assay [6].
`CN(C)C(=O)Sc1nnc(C(C)(C)C)o1`: the growth inhibition is -4.35% in assay [1]; -5.9% in assay [2]; -7.3% in assay [3]; -23.4% in assay [4]; 1.7% in assay [5]; 4.2% in assay [6].
Consider `O=c1c(N2CCOCC2)c(N2CCOCC2)c1=O`, for which the growth inhibition was -21.6% in assay [1]; -22.9% in assay [2]; 0.25% in assay [3]; 15.4% in assay [4]; -24.4% in assay [5]; -1.1% in assay [6].
For the compound `Cc1ccn2nnnc2c1`, the growth inhibition is -8.45% in assay [1]; -11.2% in assay [2]; -1.2% in assay [3]; 1% in assay [4]; 3.45% in assay [5]; -17.6% in assay [6].
`CC(=O)OCC1OC(OC(C)=O)C(Nc2ncnc3nc[nH]c23)C(OC(C)=O)C1OC(C)=O` (stereo not given): the growth inhibition was 28.1% in assay [1]; 23.9% in assay [2]; 49.9% in assay [3]; 11.6% in assay [4]; 16.5% in assay [5]; 37.8% in assay [6].
For `CC(C)(C)c1ccc(SC(=O)NCCCl)cc1`, the growth inhibition is -1.55% in assay [1]; 23.9% in assay [2]; 14.2% in assay [3]; -31.1% in assay [4]; -5.4% in assay [5]; -11.2% in assay [6].
Regarding `Cc1ccc(-c2cc(-c3ccco3)c(C#N)c(=O)[nH]2)cc1`, the growth inhibition in assay [1] is 13.5%; in assay [2] it was -8.55%; in assay [3], -13.5%; in assay [4] it was 16.4%; in assay [5], -10%; in assay [6] it was 6.8%.
On to `CNCc1ccccc1`, for which the growth inhibition was -1.25% in assay [1]; -2.8% in assay [2]; -21% in assay [3]; -23% in assay [4]; -19.8% in assay [5]; -3.4% in assay [6].
As for `CCOC(=O)C(NC(=O)c1cccc(Cl)c1)(Nc1ccc(S(=O)(=O)Nc2cc(C)on2)cc1)C(F)(F)F` (stereo not given), the growth inhibition is 67.2% in assay [1]; 69.3% in assay [2]; 82.3% (active) in assay [3]; 84.7% (active) in assay [4]; 79.2% (active) in assay [5]; 91% (active) in assay [6].
In the case of `N#Cc1c(-c2ccc(Cl)cc2)c2c(n(C3OC(CO)C(O)C(O)C3O)c1=S)CCC2` (stereo not given), the growth inhibition in assay [1] is 12.5%; in assay [2], 32.1%; in assay [3], 61.3%; in assay [4], 31.9%; in assay [5], 50.4%; in assay [6], 42.4%.
With `CCN(CC)CCSc1nnc(-c2cc(OC)c(OC)c(OC)c2)o1`, the growth inhibition is 32.5% in assay [1]; 1.1% in assay [2]; -21.1% in assay [3]; 14.8% in assay [4]; 4.2% in assay [5]; -9.85% in assay [6].
Regarding `c1ccc2c(c1)-c1ccccc1C2N1CCCC1`, the growth inhibition in assay [1] is 14.2%; in assay [2] it was 14.8%; in assay [3], 4.2%; in assay [4] it was 10.4%; in assay [5] it was -0.85%; in assay [6] it was -7.9%.
`CNC(=O)OCc1c(COC(=O)NC)c(C)n(-c2ccc3c(c2)OCO3)c1C`: the growth inhibition was -3.2% in assay [1]; -6.95% in assay [2]; 19.2% in assay [3]; -0.45% in assay [4]; 1.35% in assay [5]; -40.3% in assay [6].
On to `CCOc1ccc(-n2c(C)c(COC(=O)NC)c(COC(=O)NC)c2C)cc1`, for which the growth inhibition in assay [1] is 16.1%; in assay [2] it was -5.9%; in assay [3], 68.9%; in assay [4], 3.8%; in assay [5], 67.2%; in assay [6], 92.5% (active).
`CCCCCC(=O)OCCOCCOC`: the growth inhibition is 33.7% in assay [1]; -2.9% in assay [2]; 29.6% in assay [3]; 0.25% in assay [4]; 2.25% in assay [5]; 29.3% in assay [6].
As to `COc1ccc(CN(C)C)c(C(O)c2ccccc2)c1` (stereo not given), the growth inhibition in assay [1] was 9.2%; in assay [2], -1.75%; in assay [3], 0.7%; in assay [4], 7.6%; in assay [5], 9.5%; in assay [6], 13.2%.
